The list is not random: actives were taken first. Their share in the collection is about 18%.
LDHA inh – qHTS assay for inhibitors of human lactate dehydrogenase; L-lactate dehydrogenase A chain (Homo sapiens), P00338; purified LDHA, NADH/diaphorase-resazurin fluorescence; stronger effect = lower value; activity change, % (values are at about 110 or 230 µM); actives 0.15% (n = 480,000); in the data active = activity change below about -30%; inconclusive = mostly about -25% to -30%;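 note: plate controls were DMSO wells for no effect and wells without enzyme for full effect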
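Human LDH5 at 2 nM final in Tris HCl pH 7.4 with 0.06 mM NADH and 0.2 mM pyruvate, reacted 5 minutes at room temperature. Remaining NADH coupled via diaphorase/resazurin; resorufin fluorescence read at 0 and 20 minutes, normalized to enzyme-free and DMSO wells.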
VP16 counter – VP16 counterscreen qHTS for inhibitors of ROR gamma transcriptional activity; Potency, µM (top dose mostly 53.6 µM), for the others: top-dose activity, negative = inhibition, most hits filed as inhibitors; Drosophila S2 Gal4-VP16 UAS-luciferase, luminescence, 20 h; actives 3.5% (n = 310,000); AID 2546, 2010;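 note: Gal4-VP16 expression switched on by copper sulfate through the metallothionein promoter; potency is the fitted concentration of half-maximal effect; nearly all actives have a fitted effect of over 50% in size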
TDP1 cell CPT – qHTS for Inhibitors of human tyrosyl-DNA phosphodiesterase 1 (TDP1): qHTS in cells in presence of CPT | chicken DT40 Tdp1-/-;hTDP1 cells + 20 nM CPT, ATP luminescence, 48 h | Potency, µM (top dose mostly 46.2 µM), without a hit: at the highest dose activity change, negative = growth inhibition, most hits filed as inhibitors | actives 12% (n = 420,000) | AID 686979, 2013; note: potency is the fitted concentration of half-maximal effect; nearly all actives have a fitted effect of over 55% in size
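Chicken DT40 Tdp1-/- cells stably complemented with human TDP1 were seeded at 400 cells/well in medium containing 20 nM camptothecin, exposed to pin-transferred compounds, and grown at 37 °C for at least 48 hr. Viability was read as ATP luminescence.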
DT40 TDP1 no CPT – qHTS for Inhibitors of human tyrosyl-DNA phosphodiesterase 1 (TDP1): qHTS in cells in absence of CPT. DT40 Tdp1-/- hTDP1 cells, no CPT, ATP luminescence, 48 h. Potency, µM (highest dose often 46.2 µM), for inactives: at the top dose activity change, negative = growth inhibition, usual class: inhibitors. actives 15% (n = 420,000); note: potency is the fitted concentration of half-maximal effect; nearly all actives have a fitted effect of over 55% in size
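Chicken DT40 Tdp1-/- cells complemented with human TDP1, screened without camptothecin (DMSO vehicle only), 400 cells/well. Compounds pin-transferred, cells incubated at 37 °C for at least 48 hr. Growth read as ATP-dependent luminescence (CellTiter-Glo, 30 min at RT).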
RORg inh – qHTS for inhibitors of ROR gamma transcriptional activity; Nuclear receptor ROR-gamma (Mus musculus), P51450; Drosophila S2 Gal4-RORgamma UAS-luciferase reporter, 20 h; actives 5.4% (n = 310,000); AID 2551, 2010; Potency, µM (titrated, usually from 53.6 µM), for the others: at the top dose activity change, negative = inhibition, usual class: inhibitors; note: potency is the fitted concentration of half-maximal effect; nearly all actives have a fitted effect of over 60% in size
Target sequence (P51450 whole entry, looked up, the tested form may be a part): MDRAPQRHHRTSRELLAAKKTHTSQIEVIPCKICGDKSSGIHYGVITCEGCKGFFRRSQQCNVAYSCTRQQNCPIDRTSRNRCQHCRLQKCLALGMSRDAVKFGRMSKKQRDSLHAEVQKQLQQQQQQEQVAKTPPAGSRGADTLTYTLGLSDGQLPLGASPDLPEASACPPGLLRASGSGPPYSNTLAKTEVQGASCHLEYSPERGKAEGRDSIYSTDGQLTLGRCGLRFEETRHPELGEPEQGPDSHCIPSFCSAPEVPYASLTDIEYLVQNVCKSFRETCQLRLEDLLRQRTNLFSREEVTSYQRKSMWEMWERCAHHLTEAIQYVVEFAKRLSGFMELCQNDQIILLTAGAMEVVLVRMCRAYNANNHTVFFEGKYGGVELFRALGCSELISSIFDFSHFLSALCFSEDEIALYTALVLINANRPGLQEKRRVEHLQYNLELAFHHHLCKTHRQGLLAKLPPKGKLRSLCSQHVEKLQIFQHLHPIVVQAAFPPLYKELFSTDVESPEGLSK
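Stable Schneider cell line, Gal4 DNA-binding domain fused to ROR gamma, UAS-luciferase. Cmpd 1 hr RT → CuSO4 700 uM final → 20 hr RT → luciferase reagent 10 min → luminescence.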
IL-1B inflam inh – qHTS for Inhibitors of Inflammasome Signaling: IL-1-beta AlphaLISA Primary Screen. activity change, % at 57.5 µM. THP-1 LPS/ATP IL-1B secretion, AlphaLISA, 16 h; stronger effect = lower value. AID 743279, 2014. actives 4.7% (n = 360,000); in the data active = activity change below about -50%; inconclusive = mostly about -30% to -49%
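Secreted IL-1B measured by AlphaLISA bead assay after 16 h compound exposure of THP-1 cells; compounds (final up to 57.5 uM) added 1 h before LPS (250 ng/mL) and ATP (1.25 mM) stimulation; lower signal means less secretion.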
Active calls of the source: *; [ ] = remark or other dose. Unless noted, calls come from the whole dose curve; as a rule, active = well fitted curve in the direction sought with a large enough effect; inconclusive = small, poorly fitted or top-dose-only effect, or another doubt; inactive = no such curve, though single readings can be large; an effect the other way counts as inactive or inconclusive. Unless noted, % is set by controls: 0 for no effect and ±100 for the full control effect.

`CCN(C(=S)Nc1ccccc1F)C1CCCCC1` gave LDHA inh -10, VP16 counter 3%, TDP1 cell CPT inconclusive, DT40 TDP1 no CPT 23µM*, RORg inh 13µM* and IL-1B inflam inh -8.
`CN(C)c1ccc(CN(C(=O)/C=C/c2ccccc2Cl)C2CCS(=O)(=O)C2)cc1` (stereo unspecified) gave LDHA inh -3, VP16 counter -25%, TDP1 cell CPT inconclusive, DT40 TDP1 no CPT 21µM*, RORg inh inconclusive and IL-1B inflam inh -9.
O=C(NCCc1ccccc1)c1cnc2ccccc2n1 was read as LDHA inh -2, VP16 counter -14%, TDP1 cell CPT inconclusive, DT40 TDP1 no CPT -18%, RORg inh -24% and IL-1B inflam inh 7.
Screening CC(=C\c1ccccc1)/C=C1/SC(=S)N(CCC(=O)O)C1=O returned LDHA inh 0, VP16 counter 2%, TDP1 cell CPT -2%, DT40 TDP1 no CPT 4%, RORg inh 0% and IL-1B inflam inh -11.
Screening Fc1ccc(C2=CC(c3cccc(Br)c3)n3nnnc3N2)cc1 (stereo unspecified) returned LDHA inh 17.
Cn1c(SCc2nc3ccccc3[nH]2)nnc1-c1cccnc1 was read as LDHA inh 1, VP16 counter -22%, TDP1 cell CPT -19%, DT40 TDP1 no CPT -17%, RORg inh -50% and IL-1B inflam inh 10.
Cc1cc(C(=O)NCC2CCC3(CCN(Cc4ccc(F)cc4)CC3)O2)n(C)n1 (stereo unspecified) was read as TDP1 cell CPT -4%[9.04 µM] and DT40 TDP1 no CPT inconclusive.
O=C(C(Sc1nnc(-c2cccnc2)n1-c1ccccc1)c1ccccc1)N1CCCC1 (stereo unspecified) was read as LDHA inh 10.
CC(C)(C)C(=O)[C@@H]1[C@@H](C(=O)c2ccccn2)[C@@]2(C(=O)Nc3ccccc32)[C@H]2c3ccccc3C=CN12 was read as LDHA inh 64.
`O=C1CSC2(CCN(CCCN3c4ccccc4Sc4ccc(Cl)cc43)CC2)N1` gave VP16 counter -15%, TDP1 cell CPT 24µM*, DT40 TDP1 no CPT 9.4µM* and RORg inh 3%[10 µM].
COc1cccc(-c2csc(-c3c(N)c(C(=O)c4ccccc4)n4ccccc34)n2)c1 was read as LDHA inh -2, TDP1 cell CPT inconclusive and DT40 TDP1 no CPT 16µM*.
For CCCc1cc(=O)[nH]c(-n2[nH]c3c(c2=O)CCCC3)n1 the results were LDHA inh 11, VP16 counter 3.5µM*, TDP1 cell CPT 16µM*, DT40 TDP1 no CPT 21µM*, RORg inh 2.2µM* and IL-1B inflam inh 34.
`CN(C)CCOC1c2ccccc2CCc2ccc3ccccc3c21` (stereo unspecified) gave LDHA inh -15, TDP1 cell CPT inconclusive, DT40 TDP1 no CPT 21µM* and IL-1B inflam inh -86*.
Cc1ccc(C)c(N2CCN(c3ncccc3[N+](=O)[O-])CC2)c1 was read as LDHA inh -4, VP16 counter -10%, TDP1 cell CPT 17%, DT40 TDP1 no CPT -26%, RORg inh 23% and IL-1B inflam inh -51*.
For Cc1csc(NC(=O)c2ccccc2)n1 the results were LDHA inh -6, VP16 counter -14%, TDP1 cell CPT -1%, DT40 TDP1 no CPT -22%, RORg inh -81% and IL-1B inflam inh -7.
Screening CCCCC[C@H](O)/C=C/[C@H]1C(=O)C[C@H](O)[C@@H]1C/C=C\CCCC(=O)O returned VP16 counter 0% and RORg inh -34%.
For NC(=O)CC(NC(=O)c1ccc(Br)cc1)c1ccc(NC2CCCCC2)c([N+](=O)[O-])c1 (stereo unspecified) the results were LDHA inh -3, VP16 counter -22%, TDP1 cell CPT 15µM*, DT40 TDP1 no CPT 16µM*, RORg inh inconclusive and IL-1B inflam inh 11.
`Cc1cccn2c(=O)c3cc(C(=O)NCC4CCCO4)c(=N)n(CCc4ccccc4)c3nc12` (stereo unspecified) gave LDHA inh -5, VP16 counter -7%, TDP1 cell CPT 16µM*, DT40 TDP1 no CPT -83%, RORg inh -3% and IL-1B inflam inh 35.
`Cc1ccc(SCc2c(C(=O)N/N=C/c3ccoc3)nnn2-c2nonc2N)cc1` gave LDHA inh -6, VP16 counter 16µM*, TDP1 cell CPT -18%, DT40 TDP1 no CPT inconclusive, RORg inh 7.9µM* and IL-1B inflam inh -1.
For Fc1ccc(NC2c3ccccc3-c3ccccc32)cc1 the results were LDHA inh 5.
Screening Cc1cc(C)c(NC(=O)CCN2C(=O)c3ccccc3Sc3ncccc32)c(C)c1 returned LDHA inh -13, TDP1 cell CPT inconclusive and DT40 TDP1 no CPT 21µM*.
`CCn1c(SCc2coc(-c3cccs3)n2)nnc1-c1ccccc1` gave LDHA inh -7.
Cc1ccc(SC[C@H](Cc2ccccc2)N2CC[C@@H](NC(=O)OCc3ccccc3)CCC2=O)cc1 was read as VP16 counter -2%, TDP1 cell CPT 18µM*, DT40 TDP1 no CPT 13µM* and RORg inh inconclusive.
For Cc1c(NC(=O)c2ccc([N+](=O)[O-])cc2)cccc1-c1nc2ccccc2o1 the results were LDHA inh 16.
For Cc1ccc(-n2nc3c(=O)n(CCCC(=O)NCCc4ccccc4C)nc(C)c3c2C)cc1 the results were LDHA inh -1, VP16 counter -7%, TDP1 cell CPT inconclusive, DT40 TDP1 no CPT 12µM*, RORg inh 11% and IL-1B inflam inh inconclusive.
`CC[N+]1(CC)CC2=Cc3c(ccc4ccccc34)C(C)C2C1` (stereo unspecified) gave LDHA inh 10, VP16 counter 0%, TDP1 cell CPT 5.8µM*, DT40 TDP1 no CPT 13µM*, RORg inh -12% and IL-1B inflam inh -16.

Bioassay records: PubChem, National Center for Advancing Translational Sciences (NCATS)
